HCMV inh = inhibitors of human cytomegalovirus. AID 1259415. activity change, negative = inhibition, % at 57.5 µM. hit rate 4.5% among 410,000. HFF cells, HCMV-luciferase reporter, 72 h; stronger effect = lower value; in the data active = activity change below about -60%; inconclusive = no clear call, values can overlap the other calls; inactive = above about -39%
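Human foreskin fibroblasts infected with luciferase-reporter HCMV at MOI 1 PFU/cell, compounds at two doses. Luciferase measured 72 h post infection; normalized to buffer-only basal and Salinomycin (10uM) controls.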
Vaccinia mCherry = vaccinia inhibition (mCherry reporter); Potency, µM (doses to about 36.5 µM), without a hit: at the top dose activity change, negative = inhibition, actives largely listed as inhibitors; Vaccinia virus mCherry reporter infection, fluorescence; hit rate 0.63% among 310,000; calls by dose curve; tested in A549 cells; also: potency is read from the fitted curve at half-maximal effect; nearly all actives have a fitted effect of over 35% in size
FMDV antiviral = blocks foot and mouth disease virus. hit rate 1.2% among 410,000. Potency, µM (titrated, usually from 57.9 µM), without a hit: at the top dose activity change, negative = inhibition, usual class: inhibitors. FMDV antiviral cell-based qHTS. AID 1159524; calls by dose curve; tested in HEK293T cells; also: read-out not given here; potency is read from the fitted curve at half-maximal effect; nearly all actives have a fitted effect of over 45% in size
HCV inh = HCV inhibition | Huh7.5.1 HCVcc-Cre infection, luciferase reporter, 44 h | Potency, µM (series often up to 41.8 µM), for inactives: top-dose activity change, negative = inhibition, usual class: inhibitors | hit rate 3.4% among 340,000 | AID 651820; active = well fitted inhibition curve with a large enough effect; inconclusive = small, poorly fitted or top-dose-only effect, or another doubt; inactive = no such curve, though single readings can be large or run the other way; also: potency is read from the fitted curve at half-maximal effect
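Seed cells (1,000/well) for 4 h; treat with compound and infect with HCVcc-Cre, moi about 0.5. Incubate 44 h, then detect luciferase activity.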
VACV Venus inh = vaccinia inhibition (Venus reporter); Potency, µM (highest dose often 36.5 µM), inactives show at the highest dose activity change, negative = inhibition, most hits filed as inhibitors; AID 720580; Vaccinia virus Venus reporter expression, fluorescence; hit rate 0.46% among 330,000; calls by dose curve; tested in A549 cells; also: potency is read from the fitted curve at half-maximal effect; nearly all actives have a fitted effect of over 30% in size
Active calls of the source: *; i = inactive; ? = inconclusive; . = no result shown; ! = a repeat was not active; [ ] = dose if it differs, or a comment. In the library only some 7.3% were active in any assay of this set; here they are far more common. % is scaled to controls: 0 for no effect and ±100 for the full control effect.

SMILES	HCMV inh	Vaccinia mCherry	FMDV antiviral	HCV inh	VACV Venus inh
O=C(CSc1nc2ccccc2o1)Nc1nc2c(s1)CCCC2	-86.1*	.	?	?	.
CCOc1ccccc1OCC(=O)Nc1ccc2[nH]c(=O)[nH]c2c1	-18.3	.	-11.1%	12.6µM*	.
COc1cc(S(=O)(=O)NCCOC23CC4CC(CC(C4)C2)C3)c(OC)cc1Cl	-63.3*	-27.1%	-23.6%	?	-9.9%
Cc1cc(C)cc(NC(=S)N2CCC(c3nc4ccccc4s3)CC2)c1	-85.3*	-10.2%	.	-1.7%	-8.1%
COc1cc(=O)n2c(c1C(=O)NCc1ccco1)CCN(C(=O)c1ccccc1-c1ncc[nH]1)CC2	.	-4.6%	0.2%	.	-6.4%
COc1ccc(-c2csc3ncnc(N4CCN(S(=O)(=O)c5cccs5)CC4)c23)cc1	-70.6*	i	-17.1%	8.91µM*	-11.6%
Cc1cc(NC(=O)C2CCCN(S(=O)(=O)c3cccc4nonc34)C2)ccc1Br (stereo unspecified)	-4.3	-16.3%[7.34 µM]	-21.6%	.	-17.8%[7.34 µM]
Cc1cc(/C=C2/NC(=O)N(Cc3ccccc3F)C2=O)c(C)n1-c1ccccn1	30.7	?	10.4%	-23.0%	-15.4%
CC1(C)CC(N2CCCC2)=CC(=[N+]2CCCC2)C1	-94.2*	.	?	-20.4%	.
CCOC(=O)c1c(-c2ccccc2)oc2ccc(OC(C)C(=O)O)cc12 (stereo unspecified)	-25.6	i	-13.5%	11.0%	8.4%
COc1ccccc1-n1cnc2c(c1=O)c1nc3ccccc3nc1n2-c1ccc(C)c(C)c1	?	?	-26.7%	7.94µM*	?
CO[C@@]12[C@@H]3N[C@@H]3CN1C1=C(C(=O)C(N)=C(C)C1=O)[C@@H]2COC(N)=O	-96.6*	5.62µM*	-4.3%	?	2.51µM*
N#CC(c1ccccc1)c1ccc2c(C(F)(F)F)cc(C(F)(F)F)nc2n1 (stereo unspecified)	-104.5*	-13.2%[1.46 µM]	?	-19.4%	1.3%
CC(=O)N(c1ccc(Cl)cc1)C1SC(=O)N(c2ccccc2)C1=O (stereo unspecified)	.	i	.	.	-15.3%
CN(C)c1ccc(C=C2c3ccccc3-c3ccccc32)cc1	.	-22.3%	.	.	-11.9%
O=C(C[n+]1cccc(Br)c1)c1ccc(F)cc1	.	-10.4%	.	.	-5.1%
CCO[C@H]1[C@H](NC(=O)c2cccnc2)c2ccccc2C12CCN(C(=O)c1cc(C)n(C)n1)CC2	.	-13.9%	4.4%	.	-7.0%
COc1cc(/C=N/NC(=Nc2ccc(C)cc2)c2nc3ccccc3s2)ccc1O	-68.4*	.	17.8µM*	?	.
CCCCN(CCCC)CCNC(=O)Cn1nc(CC)n2c(cc3sc(C)cc32)c1=O	?	-23.8%	-11.0%	.	-20.6%
CC(NC(=O)c1ccccc1)C(=O)NNC(=O)c1ccccc1Cl (stereo unspecified)	-63.5*	.	-2.2%	8.7%	.
COc1ncc2nc(-c3ccccc3)c(=O)n(C)c2n1	.	.	4.9%	.	.
Cc1ccc2nc(N/N=C/c3ccco3)cc(C)c2c1	78.3	.	34.5%	?	.
N#Cc1ccc(S(=O)(=O)N2CCC(C(=O)N3CCN(Cc4ccc5c(c4)OCO5)CC3)CC2)cc1	?	.	?	10µM*	.
COc1ccc(OC[C@@H](O)CNC(=O)c2cccc3c2C(=O)c2ccc(-c4ccc(F)cc4OCc4ccccc4)cc2S3(=O)=O)cc1	.	?	-18.8%	?	?
Cc1cc(-c2ccc(C)c(S(=O)(=O)NCCc3ccc(S(N)(=O)=O)cc3)c2)on1	-63.9*!	i	34.2%	-7.4%	-17.3%
SMILES	HCMV inh	Vaccinia mCherry	FMDV antiviral	HCV inh	VACV Venus inh
Cc1cc(C)nc(NC(=O)/C=C/c2cccs2)c1	115.7	-1.9%	.	?	0.0%
CCOC(=O)CSc1nc2c(sc(=S)n2-c2ccccc2OC)c(=O)n1Cc1ccco1	1.4	.	-27.9%	2.82µM*	.
COc1cccc(/C=C/C(=O)OCC(=O)c2c[nH]c3ccccc23)c1OC	-17.2	-13.9%	25.1µM*	?	-9.8%
CCNC(=S)N(CCc1c(C)[nH]c2ccc(Cl)cc12)Cc1ccco1	?	?	?	10µM*	-16.4%
COc1cc2nc(N(C)C)c(CNCc3nonc3C)cc2c(OC)c1OC	.	-4.6%	-2.9%	.	6.8%
CCOc1cc(CN2CCN(S(=O)(=O)c3ccc(C)cc3)CC2)ccc1OC	-24.3	-3.7%[7.34 µM]	-21.9%	.	-4.6%[7.34 µM]
COc1ccc(C(=O)Nc2ccc(C(=O)O)cc2NC(=O)c2ccc(OC)cc2)cc1	12.3	.	-18.7%	19.1%	.
CC(=O)OC1CC2C(C)(C)C(=O)CC[C@]2(C)C2CC[C@@]3(C)C(c4ccoc4)OC(=O)C4OC43[C@]12C (stereo partly specified)	.	-11.7%	-10.4%	.	-8.5%
Cc1ccc(NN2C(=O)C=C(c3ccc(Cl)cc3)C2=O)cc1	235.7	?	39.8µM*	-22.0%	?
